This is an account of results in PubChem BioAssay AID686979 (National Center for Advancing Translational Sciences (NCATS), 2013).

“And” between values parts separate entries of the source, which are not always exact repeats. Identical values can stand only once. Among all 420,000 compounds or so, about 50,000 (12%) were called active. Not shown: some 26% with an inconclusive outcome. This is one part of a sample in which actives are shown more often than they occur. Values without a mark were called inactive. Calls follow the shape of the dose curve; as a rule, active = well fitted inhibition curve with a large enough effect; inconclusive = small, poorly fitted or top-dose-only effect; inactive = flat fitted curve, though single readings scatter.
% is scaled to controls: 0 for no effect and ±100 for the full control effect; potency is read from the fitted curve at half-maximal effect.

The test in a line: qHTS for Inhibitors of human tyrosyl-DNA phosphodiesterase 1 (TDP1): qHTS in cells in presence of CPT. Also: nearly all actives have a fitted effect of over 55% in size. Conditions: chicken DT40 Tdp1-/-;hTDP1 cells + 20 nM CPT, ATP luminescence, 48 h; series mostly up to 46.2 µM; activity change, negative = growth inhibition: at the top concentration. A digest of the protocol: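 Chicken DT40 Tdp1-/- cells complemented with human TDP1, 400 cells/well, exposed to compounds plus 20 nM camptothecin for at least 48 h at 37 C; viability read as ATP content by CellTiter-Glo luminescence.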
Regarding `COc1cc(Cl)c(C)cc1NC(=O)CN1CCCCCC1`, the “activity change, negative = growth inhibition” value is 0.785%.

Consider `CCc1nn(CC(=O)Nc2cc(C)cc(C)c2)c(=O)c2cc3sccc3n12`, for which the Potency is 4.11 µM (active). Turning to `CCOC(=O)N1CCN(C(=O)CSc2nc(=O)n3cccc(C)c3n2)CC1`, the “activity change, negative = growth inhibition” value is 2.09%. Consider `O=C(Nc1c(-c2ccc(F)cc2)nc2ccccn12)c1cccc(F)c1`, for which the Potency was 20.6 µM (active).

Take `COCCNC(=S)N(CCc1c(C)[nH]c2ccc(C)cc12)Cc1cccnc1`: the Potency result was “inactive”. `COc1ccc(C2(C)NC(=O)N(CC(=O)c3ccc4c(c3)OCO4)C2=O)cc1` (centres undefined): the “activity change, negative = growth inhibition” value was -16.2%. Same read-out and setting: the value for `Cc1oc2c(C)c3oc(=O)c(CC(=O)N[C@@H](CC(C)C)C(=O)N[C@@H](Cc4ccccc4)C(=O)O)c(C)c3cc2c1C` was 0.481%; that for `Cc1nn(-c2ccc(F)cc2)c(Cl)c1/C=C(/CCC(=O)O)c1nc2ccccc2s1` was -25.5%; that for `COc1ccc(Cn2ccnc2SCC(=O)NCc2ccco2)cc1` was -6.17%. Regarding `CCN(CCO)C(=S)Nc1cc(C(=O)OC)ccc1C(=O)OC`, the “activity change, negative = growth inhibition” value is 0.997%. Same read-out and setting: to `O=C(O)CSCC(=O)Nc1ccc(C(F)(F)F)cc1` belongs 17.9%; to `O=C(N/N=C/c1ccccn1)C12CC3CC(CC(C3)C1)C2`, -3.23%. Consider `C#CC(C)(C)NC(=O)c1cnc(-c2ccccc2)nc1-c1ccccc1`, for which the “activity change, negative = growth inhibition” value was -19.4%. On the same count and under the same terms, the value for `Cc1ccc(C(=O)N/C(=C\c2ccc(F)cc2)C(=O)NCCN2CCOCC2)cc1` was 2.67%; that for `COc1cccc(CC(=O)Nc2nc(-c3ccc(OC)c(OC)c3)cs2)c1` was -62.3%. With `CCOc1cccc(C(=O)Nc2cnn(Cc3ccccc3)c2)c1`, the “activity change, negative = growth inhibition” value was -15.9%. Same read-out and setting: to `CC1=NOC(=O)/C1=C\c1ccccc1` belongs -5.28%. Take `CCCC[C@@H]1CN=C(N)N1CCc1cc(C(F)(F)F)cc(C(F)(F)F)c1`: the Potency was 3.66 µM (active).

With `CCOc1ccccc1NC(=O)Cn1nnc(C(=O)NCc2cccs2)c1N`, the Potency was 5.2 nM (active) and 130 nM (active). As to `CCN(CC)Cc1c(C(=O)N/N=C/c2cccc(OCc3ccc(F)cc3)c2)nnn1-c1nonc1N`, the “activity change, negative = growth inhibition” value is -7.48%. Same read-out and setting: the value for `CC(=O)Nc1ccc(NC(=O)c2ccc3c(c2)C(=O)N(c2ccccc2C)C3=O)cc1` was -2.84%; that for `COc1cccc(N(CC(=O)NC2CCCC2)C(=O)Cn2nnc(-c3ccc(C)o3)n2)c1` was 5.02%. Consider `CCOc1ccc(NC(=O)c2ccc(NC(=O)CN3C(=O)C(=O)N(CC(C)C)C3=O)cc2)cc1`, for which the “activity change, negative = growth inhibition” value was -28.5%.

Consider `CN(CC(=O)Nc1ccc(S(=O)(=O)N2CCCC2)cc1)Cc1ccc(Cl)c(Cl)c1`, for which the “activity change, negative = growth inhibition” value is -74.4%. On the same count and under the same terms, the value for `O=C(NCc1ccco1)c1cccc(-c2ccc3nncn3c2)c1` was -0.594%; that for `COc1ccc(S(=O)(=O)N2CCCCCC2)cc1NC(=O)Cc1ccc(OC)c(OC)c1` was 6.32%. Regarding `CCCn1nnnc1NCc1ccc(OC)cc1`, the “activity change, negative = growth inhibition” value is -2.53%. On the same count and under the same terms, the value for `CC(C)(C)Nc1c(N)c(=O)oc2ccccc12` was -22.7%; that for `CCOc1ncccc1C(=O)OCC(=O)N1c2ccccc2CC1C` (centres undefined) was -21.5%.
